Assays:
Assay in all cases: DAPPL (digital affinity profiling via proximity ligation, sequencing); 10 mM Tris-HCl pH 7.5, 50 mM NaCl, 1 mM DTT, 4% glycerol, room temperature, 30 min; GST-TFs on glutathione beads, 16-mer random dsDNA library, 0.1% formaldehyde crosslink after washing; high values mean tight binding
Conditions in all cases: protein: recombinant; tags: N-terminal GST; dsDNA, one strand shown
[1] = molecular target: T1, FLI1 (Homo sapiens, UniProt Q01543 1-452)
T1 sequence: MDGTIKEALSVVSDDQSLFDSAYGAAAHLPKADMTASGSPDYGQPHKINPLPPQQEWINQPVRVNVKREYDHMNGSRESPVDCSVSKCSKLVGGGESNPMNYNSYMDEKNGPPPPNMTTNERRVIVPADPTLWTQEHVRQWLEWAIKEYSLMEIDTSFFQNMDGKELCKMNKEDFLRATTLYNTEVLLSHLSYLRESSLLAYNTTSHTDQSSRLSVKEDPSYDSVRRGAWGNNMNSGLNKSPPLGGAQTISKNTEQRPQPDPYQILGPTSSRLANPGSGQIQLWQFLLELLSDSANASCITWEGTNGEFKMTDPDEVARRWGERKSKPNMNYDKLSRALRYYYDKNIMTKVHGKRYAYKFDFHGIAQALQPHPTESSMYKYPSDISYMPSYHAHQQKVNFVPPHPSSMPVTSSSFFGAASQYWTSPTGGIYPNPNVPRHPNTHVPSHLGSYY
In short: (§1)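 A tag-only sample was pooled with DNA-barcoded human transcription factors that had been expressed in yeast as GST fusions and captured on glutathione beads. The pools were incubated for 30 min at room temperature with 200 nmole of a random double-stranded 16-mer DNA library in Tris/NaCl/DTT/glycerol buffer, then washed, crosslinked with 0.1% formaldehyde, proximity-ligated (BsaI/T4 ligase, 1 h, 37 °C), PCR-amplified and sequenced on an Illumina NextSeq500. Binding signal is each hexamer's read frequency for a factor divided by its frequency for the tag-only sample.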

[2] = molecular target: T2, ELK1 (Homo sapiens, UniProt P19419 1-428)
T2 sequence: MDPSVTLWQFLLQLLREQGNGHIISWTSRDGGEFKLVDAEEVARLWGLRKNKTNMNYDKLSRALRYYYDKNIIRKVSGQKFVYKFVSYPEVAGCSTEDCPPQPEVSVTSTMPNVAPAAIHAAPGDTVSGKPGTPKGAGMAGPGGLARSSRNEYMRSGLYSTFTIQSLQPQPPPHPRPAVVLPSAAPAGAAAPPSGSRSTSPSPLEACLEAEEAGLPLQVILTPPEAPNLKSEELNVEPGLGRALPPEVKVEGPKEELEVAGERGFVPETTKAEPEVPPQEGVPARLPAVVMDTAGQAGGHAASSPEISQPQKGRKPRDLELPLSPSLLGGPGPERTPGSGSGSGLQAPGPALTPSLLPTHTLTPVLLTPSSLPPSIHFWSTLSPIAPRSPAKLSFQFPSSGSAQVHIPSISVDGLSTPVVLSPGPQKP
In short: as §1

[3] = molecular target: T3, GABPA (Homo sapiens, UniProt Q06546 1-454)
T3 sequence: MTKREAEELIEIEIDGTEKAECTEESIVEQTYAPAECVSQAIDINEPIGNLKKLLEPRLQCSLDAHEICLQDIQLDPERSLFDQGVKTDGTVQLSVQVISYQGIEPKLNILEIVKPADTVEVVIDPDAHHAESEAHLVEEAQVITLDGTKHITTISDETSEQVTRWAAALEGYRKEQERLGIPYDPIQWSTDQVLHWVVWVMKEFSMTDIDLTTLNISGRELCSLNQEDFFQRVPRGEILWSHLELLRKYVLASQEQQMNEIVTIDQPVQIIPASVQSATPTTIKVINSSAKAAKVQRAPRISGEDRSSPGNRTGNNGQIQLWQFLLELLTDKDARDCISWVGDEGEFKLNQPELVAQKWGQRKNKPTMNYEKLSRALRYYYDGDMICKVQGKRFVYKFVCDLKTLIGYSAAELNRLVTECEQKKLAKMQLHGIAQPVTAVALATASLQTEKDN
In short: as §1

[4] = molecular target: T4, ERG (Homo sapiens, UniProt P11308 1-479)
T4 sequence: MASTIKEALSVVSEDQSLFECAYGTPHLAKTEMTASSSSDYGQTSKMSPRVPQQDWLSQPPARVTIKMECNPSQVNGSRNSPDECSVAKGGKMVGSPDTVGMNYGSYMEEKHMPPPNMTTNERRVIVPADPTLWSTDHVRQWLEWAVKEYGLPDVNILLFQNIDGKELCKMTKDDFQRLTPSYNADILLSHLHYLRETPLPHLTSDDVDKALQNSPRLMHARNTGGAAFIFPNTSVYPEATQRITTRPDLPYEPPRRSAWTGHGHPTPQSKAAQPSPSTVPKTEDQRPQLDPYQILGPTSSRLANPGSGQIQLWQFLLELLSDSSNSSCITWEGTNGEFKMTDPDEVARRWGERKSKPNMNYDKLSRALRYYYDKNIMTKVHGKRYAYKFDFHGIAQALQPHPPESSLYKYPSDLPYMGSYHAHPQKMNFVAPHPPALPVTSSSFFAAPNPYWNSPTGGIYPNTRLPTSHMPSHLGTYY
In short: as §1

[5] = molecular target: ELF1 (Homo sapiens, UniProt P32519 1-619)
Chain of ELF1 (P32519 whole entry): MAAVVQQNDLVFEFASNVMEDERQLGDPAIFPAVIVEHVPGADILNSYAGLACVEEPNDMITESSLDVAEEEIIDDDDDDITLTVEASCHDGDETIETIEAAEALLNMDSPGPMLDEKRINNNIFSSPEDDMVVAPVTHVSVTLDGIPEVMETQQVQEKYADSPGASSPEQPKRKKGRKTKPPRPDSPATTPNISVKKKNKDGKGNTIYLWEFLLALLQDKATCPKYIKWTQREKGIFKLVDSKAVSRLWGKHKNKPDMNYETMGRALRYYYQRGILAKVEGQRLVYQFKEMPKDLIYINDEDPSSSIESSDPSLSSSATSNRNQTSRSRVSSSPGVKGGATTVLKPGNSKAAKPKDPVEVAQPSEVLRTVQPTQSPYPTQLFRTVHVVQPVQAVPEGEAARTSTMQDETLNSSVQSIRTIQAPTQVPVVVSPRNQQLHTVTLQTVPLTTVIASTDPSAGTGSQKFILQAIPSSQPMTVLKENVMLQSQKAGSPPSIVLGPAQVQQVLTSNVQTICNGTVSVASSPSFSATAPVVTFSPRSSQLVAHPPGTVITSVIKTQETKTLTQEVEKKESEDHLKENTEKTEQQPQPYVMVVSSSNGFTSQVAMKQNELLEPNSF
In short: as §1

[6] = molecular target: T5, EHF (Homo sapiens, UniProt Q9NZC4 1-300)
T5 sequence: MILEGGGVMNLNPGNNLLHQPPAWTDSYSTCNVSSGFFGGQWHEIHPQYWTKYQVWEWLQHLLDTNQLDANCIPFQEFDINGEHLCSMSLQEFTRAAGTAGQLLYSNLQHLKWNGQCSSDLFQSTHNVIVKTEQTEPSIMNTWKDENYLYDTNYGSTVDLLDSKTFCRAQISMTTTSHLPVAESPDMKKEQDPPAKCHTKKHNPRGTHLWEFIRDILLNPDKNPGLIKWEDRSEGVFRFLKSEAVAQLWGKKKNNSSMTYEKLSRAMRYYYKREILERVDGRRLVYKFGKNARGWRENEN
In short: as §1

[7] = molecular target: SPI1 (Homo sapiens, UniProt P17947 1-270)
In short: as §1

[8] = molecular target: SPIB (Homo sapiens, UniProt Q01892 1-262)
Chain of SPIB (Q01892 whole entry): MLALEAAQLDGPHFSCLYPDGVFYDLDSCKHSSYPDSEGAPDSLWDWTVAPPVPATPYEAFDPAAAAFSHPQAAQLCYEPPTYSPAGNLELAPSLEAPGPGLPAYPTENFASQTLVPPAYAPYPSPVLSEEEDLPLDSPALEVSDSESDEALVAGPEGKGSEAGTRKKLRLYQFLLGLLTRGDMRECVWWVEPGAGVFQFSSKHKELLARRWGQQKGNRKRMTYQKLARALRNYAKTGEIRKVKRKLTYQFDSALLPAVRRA
In short: as §1

[9] = molecular target: T6, ELK3 (Homo sapiens, UniProt P41970 1-407)
T6 sequence: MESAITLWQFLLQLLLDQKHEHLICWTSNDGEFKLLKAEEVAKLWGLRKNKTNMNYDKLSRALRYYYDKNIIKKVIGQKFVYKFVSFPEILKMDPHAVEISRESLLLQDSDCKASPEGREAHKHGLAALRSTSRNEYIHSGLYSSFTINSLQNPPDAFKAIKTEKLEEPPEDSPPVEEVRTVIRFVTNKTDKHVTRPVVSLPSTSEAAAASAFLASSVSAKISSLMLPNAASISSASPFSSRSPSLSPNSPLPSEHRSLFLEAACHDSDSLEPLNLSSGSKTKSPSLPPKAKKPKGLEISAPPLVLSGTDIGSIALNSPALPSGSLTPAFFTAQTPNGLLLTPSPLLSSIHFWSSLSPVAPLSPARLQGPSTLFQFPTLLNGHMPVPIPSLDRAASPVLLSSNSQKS
In short: as §1

TGTATC was tested, and the binding signal [1] was 1.65 fold enrichment (6-mer frequency, TF over GST control), the binding signal [2] was 1.39 fold enrichment (6-mer frequency, TF over GST control) and the binding signal [3] was 1.45 fold enrichment (6-mer frequency, TF over GST control). The binding signal [4] was 1.39 fold enrichment (6-mer frequency, TF over GST control), the binding signal [5] was 1.38 fold enrichment (6-mer frequency, TF over GST control) and the binding signal [6] was 1.36 fold enrichment (6-mer frequency, TF over GST control). The binding signal [7] was 1.37 fold enrichment (6-mer frequency, TF over GST control), the binding signal [8] was 1.45 fold enrichment (6-mer frequency, TF over GST control) and the binding signal [9] was 1.44 fold enrichment (6-mer frequency, TF over GST control).

— paper PMC7862700, “An all-to-all approach to the identification of sequence-specific readers for epigenetic DNA modifications on cytosine”
